Data reported in PubChem BioAssay (NCI).
Values joined by “and” are separate entries in the source; they are usually repeats but may differ in a detail not shown here. Equal entries are not always repeated. Compounds without any hit were thinned out: in the full panel of roughly 83,000, 20% have a hit.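 In brief: 96-well plates, 48 h treatment, single concentration, percent growth endpoint.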 Active and inactive are the calls of the source. Rule for the calls: active = growth percent below 10; inactive = the rest.

system: HL-60(TB) leukemia; assay: NCI-60 one-dose screen, 48 h (100 = growth as untreated, 0 = no growth, -100 = all killed); conditions: 10 µM unless noted

Row | SMILES | growth
1 | Cc1ccc(C(SCCNCc2cc(N(C)C)ccn2)(c2ccccc2)c2ccccc2)cc1 | -40.9% (active)
2 | Cn1cc(-c2cc(N)n3nc(-c4c[nH]c5ccccc45)cc3n2)c2cccnc21 | -70.9% (active)
3 | CC(=O)C1=C(C)NC(SCC(=O)Nc2ccc(S(=O)(=O)Nc3cc(C)on3)cc2)=NC1c1ccccc1 (stereo not given) | 100% (inactive)
4 | C(=C\c1cc(/C=C/c2ccccc2)c2ccccc2n1)/c1ccccc1 | 2.48% (active)
5 | O=C(N/N=C/c1ccoc1)c1[nH]c2ccc(Br)cc2c1-c1ccccc1 | -27.3% (active)
6 | Clc1ccc2c(N/N=C/c3c[nH]c4ccc(Br)cc34)ccnc2c1 | -74.7% (active)
7 | O=C(N/C(=C1/OCCN1Cc1ccccc1)[P+](c1ccccc1)(c1ccccc1)c1ccccc1)c1ccccc1 | -13.1% (active)
8 | NS(=O)(=O)c1ccc(Nc2nc(N/N=C/c3cc(Br)c(O)c(Br)c3)nc(Nc3ccccc3)n2)cc1 | 47.3% (inactive)
9 | N#CC1=C(c2cccs2)Nc2c(c(-c3ccccc3)nn2-c2ccccc2)C12C(=O)Nc1ccc(Cl)cc12 (stereo not given) | -4.48% (active)
10 | Cc1nc2sccn2c1-c1nnc(SCc2ccccc2)o1 | 89.9% (inactive)
11 | Cc1noc2c(Cc3ccc([N+](=O)[O-])cc3)nn(CC(=O)N/N=C/c3ccc(Cl)cc3)c(=O)c12 | 87.5% (inactive)
12 | O=C(CN1C(=O)/C(=C/c2ccccc2F)SC1=S)N1CCOCC1 | 82.5% (inactive)
13 | CN(C)c1nc(NCCNS(=O)(=O)c2ccc(C3=Nc4c(N)nc(N)nc4NC(c4ccc(C(F)(F)F)cc4)C3)cc2)nc(N2CCOCC2)n1 (stereo not given) | 6.05% (active)
14 | CC(=O)OCC1OC(OC2C(COC(C)=O)OC(n3cc(COc4ccc5ccc(=O)oc5c4)nn3)C(OC(C)=O)C2OC(C)=O)C(OC(C)=O)C(OC(C)=O)C1OC(C)=O (stereo not given) | 103% (inactive)
15 | O=C(CSc1nc2ccccc2c(=O)[nH]1)NCCN1CCCCC1 | 94.4% (inactive)
16 | C=CC[N+](C)(C)CCn1c2ccccc2c2nc3cc(C)c(C)cc3nc21 | 97.7% (inactive)
17 | CN(C)c1ccc(/C=C/c2nc3ccccc3c(=O)n2CC(=O)Nc2ccc(Cl)cc2)cc1 | 95% (inactive)
18 | CC1=C(C(=O)OC(C)C)C(c2ccc(O)cc2)NC(=S)N1 (stereo not given) | 88.1% (inactive)

Row | SMILES | growth
19 | O=C1Nc2cc(Cl)ccc2/C1=C/c1cccc(OCc2ccc(Br)cc2F)c1 | -57.8% (active)
20 | COc1ccc(C(=O)/C=C/c2cc(F)cc(C(F)(F)F)c2)cc1S(N)(=O)=O | -4.63% (active)
21 | O=C(/C=C/c1ccc(O)c(O)c1)NC1CCOC1O (stereo not given) | 99.1% (inactive)
22 | O=C(NO)c1ccc(-c2nc3ccc4[nH]ncc4c3c3c2CCCC3)cc1 | -18.7% (active)
23 | COc1ccccc1[C@H]1C(C(=O)c2ccc(Cl)cc2)C2(N[C@@H]1c1ccccc1)C(=O)Nc1ccc(Cl)cc12 (stereo not given in full) | -25.1% (active)
24 | O=C(Nc1ccc(-c2ccc3c(c2)NC(=O)/C3=C\c2ccc[nH]2)cc1)Nc1cccc(Cl)c1 | 10.6% (inactive)
25 | Brc1ccc(N/N=C/c2c[nH]c3ccc(Br)cc23)nc1 | -17.2% (active)
26 | CNS(=O)(=O)c1ccc(Nc2ccc(C(F)(F)F)cc2)c(-c2cn(C)cn2)c1 | 48% (inactive)
27 | Cc1ccc([C@H]2C(C(=O)c3ccc(Cl)cc3)C3(N[C@@H]2c2ccccc2)C(=O)Nc2ccc(Br)cc23)cc1 (stereo not given in full) | 35.1% (inactive)
28 | C/C(=N\Nc1ccc(S(N)(=O)=O)cc1)c1cnn(-c2cc(=O)[nH]c3ccc(Br)cc23)c1C | 84.7% (inactive)
29 | Nc1nnc(-c2c[nH]c3ncc(Br)cc23)c(-c2c[nH]c3ccc(Br)cc23)n1 | 11.2% (inactive)
30 | COc1cc(C2CC(c3ccc(S(=O)(=O)NCCNc4nc(N(C)C)nc(N5CCOCC5)n4)cc3)=Nc3c(N)nc(N)nc3N2)cc(OC)c1OC (stereo not given) | 93.6% (inactive)
31 | COc1ccc(N2N=C(c3ccc4c(c3)OCO4)CC2c2cccc(NC(=O)CCCNS(=O)(=O)c3ccc(F)cc3)c2)cc1 (stereo not given) | 55.7% (inactive)
32 | Cc1cc2nc3c4ccccc4n(CCCN(C)C)c3nc2cc1C | -40.5% (active)
33 | CC(=O)Nc1cccc(-n2c(COc3ccc(Br)cc3)nc3ccccc32)c1 | 113% (inactive) and 103% (inactive)
34 | FC(F)(F)c1cc2c(Cl)ncnc2n1CCC1CCOCC1 | -59.6% (active)
35 | Cn1cc(-c2nc(N)nnc2-c2c[nH]c3ccccc23)c2cc(Br)cnc21 | 4.17% (active)
